Values joined by “and” are separate entries in the source; they are usually repeats but may differ in a detail not shown here. Equal values may be shown once. The panel holds about 79,000 compounds, 15% with a hit somewhere; the sample as a whole holds those more often. The source holds several records for some structures; these can differ, active in one and inactive in another. Active and inactive are the calls of the source. Rule as the data show it: active = growth inhibition above about 70%; inactive = the rest.

Among the data in PubChem BioAssay (NCI) are growth inhibition values, retold here.

The nature of assay [1]: NCI Yeast Anticancer Drug Screen. Data for the rad50 strain (AID 155).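 Also: 0% = growth of vehicle-only cultures of the same strain.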 The note with it: S. cerevisiae rad50 strain growth inhibition, stronger effect = higher value. The method in brief: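 Inhibition values express reduced yeast growth in compound-treated cultures relative to vehicle-treated controls.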
A short description of assay [2]: NCI Yeast Anticancer Drug Screen. Data for the mec2-1 strain (AID 157). The note with it: S. cerevisiae mec2-1 strain, stronger effect = higher value. Put shortly:
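Test agents were screened against the mec2-1 yeast strain, with defined DNA repair or cell cycle alteration. Growth was scored as inhibition against vehicle-only controls.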

Assay [3] can be described thus: NCI Yeast Anticancer Drug Screen. Data for the sgs1 mgt1 strain (AID 161).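 Also: 0% = growth of cultures given vehicle only.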 The note with it: S. cerevisiae sgs1 mgt1 strain, stronger effect = higher value. Put shortly:
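Genetically altered yeast, compound exposure, growth inhibition relative to vehicle.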

Assay [4] in a line: NCI Yeast Anticancer Drug Screen. Data for the cln2 rad14 strain (AID 165).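 Also: 0% = growth equal to vehicle treated cultures.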 The note with it: S. cerevisiae cln2 rad14 strain, stronger effect = higher value. The method in brief: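 Growth of compound-exposed yeast (cln2 rad14 genotype) measured and expressed as inhibition relative to vehicle.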
The nature of assay [5]: NCI Yeast Anticancer Drug Screen. Data for the bub3 strain (AID 167). The note with it: S. cerevisiae bub3 mutant strain, stronger effect = higher value. The method in brief:
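Steps: expose the mutant yeast strain to compound; grow alongside vehicle-treated cultures; measure growth; express inhibition against the vehicle cultures.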

The nature of assay [6]: NCI Yeast Anticancer Drug Screen. Data for the mlh1 rad18 strain (AID 175). The note with it: S. cerevisiae mlh1 rad18 strain growth inhibition, stronger effect = higher value. Put shortly: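 In this whole-cell yeast screen, a strain with altered DNA damage repair is challenged with compound, and its growth is measured against matched vehicle-treated controls.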
[7] abbreviates: at 5.0 µM (retest, dose inferred, filed as 0.5).
[8] abbreviates: at 50.0 µM (retest, dose inferred, filed as 5.0).

Regarding `Fc1cccc(NC(=S)SCc2ccc(Cl)c(Cl)c2)c1`, the growth inhibition in assay [1] (setting [7]) is 8% (inactive); in assay [1] (setting [8]) it was 94% (active); in assay [1] (at 50.0 µM) it was 98.2% (active); in assay [2] (setting [7]) it was 3% (inactive); in assay [2] (setting [8]), 93% (active); in assay [2] (at 50.0 µM) it was 99.2% (active). Moreover, the growth inhibition in assay [3] (setting [7]) was 6% (inactive); in assay [3] (setting [8]), 98% (active); in assay [3] (at 50.0 µM), 99% (active); in assay [4] (setting [7]), -7% (inactive); in assay [4] (setting [8]) it was 85% (active); in assay [4] (at 50.0 µM), 98.8% (active). Moreover, the growth inhibition in assay [5] (setting [7]) was 0% (inactive); in assay [5] (setting [8]) it was 95% (active); in assay [5] (at 50.0 µM), 98% (active); in assay [6] (setting [7]), 4% (inactive); in assay [6] (setting [8]), 96% (active); in assay [6] (at 50.0 µM), 99% (active).
Regarding `CC1(C)CC(=O)C2=C(C1)OC1=C(CC(C)(C)CC1=O)C2c1ccccc1Cl` (stereo unspecified), the growth inhibition in assay [1] (setting [7]) is 19% (inactive); in assay [1] (setting [8]) it was 16% (inactive); in assay [1] (at 50.0 µM) it was -5.65% (inactive); in assay [2] (setting [7]) it was 12% (inactive); in assay [2] (setting [8]), 13% (inactive); in assay [2] (at 50.0 µM), -7.45% (inactive). Moreover, the growth inhibition is 8% (inactive) in assay [3] (setting [7]); 10% (inactive) in assay [3] (setting [8]); -1.9% (inactive) in assay [3] (at 50.0 µM); 37% (inactive) in assay [4] (setting [7]); 33% (inactive) in assay [4] (setting [8]); 5.45% (inactive) in assay [4] (at 50.0 µM). Moreover, the growth inhibition was -11% (inactive) in assay [5] (setting [7]); -10% (inactive) in assay [5] (setting [8]); 13.2% (inactive) in assay [5] (at 50.0 µM); 17% (inactive) in assay [6] (setting [7]); 17% (inactive) in assay [6] (setting [8]); -15.2% (inactive) in assay [6] (at 50.0 µM).
Consider `Clc1ccc2c(c1)[nH]c1c2nc2ccccn21`, for which the growth inhibition was 21% (inactive) in assay [1] (setting [7]); 95% (active) in assay [1] (setting [8]); 62.9% (inactive) and 83.2% (active) in assay [1] (at 50.0 µM); 19% (inactive) in assay [2] (setting [7]); 98% (active) in assay [2] (setting [8]); -11.3% (inactive) and 67.4% (inactive) in assay [2] (at 50.0 µM). Further, the growth inhibition is 50% (inactive) in assay [3] (setting [7]); 95% (active) in assay [3] (setting [8]); 19.4% (inactive) and 85.7% (active) in assay [3] (at 50.0 µM); 47% (inactive) in assay [4] (setting [7]); 95% (active) in assay [4] (setting [8]); 25.2% (inactive) and 77.5% (active) in assay [4] (at 50.0 µM). The growth inhibition was 36% (inactive) in assay [5] (setting [7]); 97% (active) in assay [5] (setting [8]); 15.2% (inactive) and 79.2% (active) in assay [5] (at 50.0 µM); 11% (inactive) in assay [6] (setting [7]); 98% (active) in assay [6] (setting [8]); -14.4% (inactive) and 80.4% (active) in assay [6] (at 50.0 µM).
Regarding `c1ccc(N=c2cnc3c(ccc4ccccc43)o2)cc1`, the growth inhibition in assay [1] (setting [7]) is 97% (active); in assay [1] (setting [8]), 93% (active); in assay [1] (at 50.0 µM), 93.5% (active); in assay [2] (setting [7]) it was 97% (active); in assay [2] (setting [8]) it was 96% (active); in assay [2] (at 50.0 µM), 95.5% (active). Also, the growth inhibition in assay [3] (setting [7]) is 96% (active); in assay [3] (setting [8]) it was 95% (active); in assay [3] (at 50.0 µM), 94.2% (active); in assay [4] (setting [7]) it was 99% (active); in assay [4] (setting [8]), 98% (active); in assay [4] (at 50.0 µM) it was 98.6% (active). The growth inhibition in assay [5] (setting [7]) was 64% (inactive); in assay [5] (setting [8]), 84% (active); in assay [5] (at 50.0 µM) it was 79.2% (active); in assay [6] (setting [7]) it was 97% (active); in assay [6] (setting [8]), 96% (active); in assay [6] (at 50.0 µM), 96.8% (active).
For the molecule `C=CCN(CC=C)C(CC(=O)C(C)(C)C)=NCC`, the growth inhibition is 0% (inactive) in assay [1] (setting [7]); -6% (inactive) in assay [1] (setting [8]); -14.9% (inactive) in assay [1] (at 50.0 µM); -7% (inactive) in assay [2] (setting [7]); 6% (inactive) in assay [2] (setting [8]); -7.85% (inactive) in assay [2] (at 50.0 µM). The growth inhibition in assay [3] (setting [7]) is 0% (inactive); in assay [3] (setting [8]), -6% (inactive); in assay [3] (at 50.0 µM) it was -5.85% (inactive); in assay [4] (setting [7]) it was 1% (inactive); in assay [4] (setting [8]), 1% (inactive); in assay [4] (at 50.0 µM), 36% (inactive). For the same molecule, the growth inhibition in assay [5] (setting [7]) is -3% (inactive); in assay [5] (setting [8]) it was 3% (inactive); in assay [5] (at 50.0 µM), -3.75% (inactive); in assay [6] (setting [7]), -11% (inactive); in assay [6] (setting [8]), 1% (inactive); in assay [6] (at 50.0 µM), -22.6% (inactive).
Consider `CC(O)CN1CCN(CC(C)O)CC1.[I][Pt+2][I]` (stereo unspecified), for which the growth inhibition in assay [1] (setting [7]) is -5% (inactive); in assay [1] (setting [8]), 27% (inactive); in assay [1] (at 50.0 µM), 59.7% (inactive); in assay [2] (setting [7]) it was -295% (inactive); in assay [2] (setting [8]) it was 11% (inactive); in assay [2] (at 50.0 µM), 37.2% (inactive). Moreover, the growth inhibition in assay [3] (setting [7]) is -1% (inactive); in assay [3] (setting [8]), 16% (inactive); in assay [3] (at 50.0 µM) it was 78.9% (active); in assay [4] (setting [7]), 2% (inactive); in assay [4] (setting [8]), 7% (inactive); in assay [4] (at 50.0 µM), 17.9% (inactive). In addition, the growth inhibition in assay [5] (setting [7]) is -1% (inactive); in assay [5] (setting [8]), 2% (inactive); in assay [5] (at 50.0 µM) it was -2% (inactive); in assay [6] (setting [7]), -2% (inactive); in assay [6] (setting [8]), 16% (inactive); in assay [6] (at 50.0 µM) it was 92.7% (active).
Turning to `O/N=C(\CC(O)(C(F)(F)F)C(F)(F)F)c1cccc(Cl)c1`, the growth inhibition in assay [1] (setting [7]) was 13% (inactive); in assay [1] (setting [8]) it was 80% (active); in assay [1] (at 50.0 µM), 91% (active); in assay [2] (setting [7]) it was 17% (inactive); in assay [2] (setting [8]), 98% (active); in assay [2] (at 50.0 µM), 93.6% (active). In addition, the growth inhibition in assay [3] (setting [7]) was 10% (inactive); in assay [3] (setting [8]), 97% (active); in assay [3] (at 50.0 µM), 92.8% (active); in assay [4] (setting [7]), 8% (inactive); in assay [4] (setting [8]) it was 95% (active); in assay [4] (at 50.0 µM), 89% (active). The growth inhibition is 14% (inactive) in assay [5] (setting [7]); 97% (active) in assay [5] (setting [8]); 90.5% (active) in assay [5] (at 50.0 µM); 26% (inactive) in assay [6] (setting [7]); 97% (active) in assay [6] (setting [8]); 89.3% (active) in assay [6] (at 50.0 µM).
